Consider 22 compounds from PubChem BioAssay (NCATS).

Assay [1] is described as follows: qHTS profiling for inhibitors of Plasmodium falciparum proliferation (AID 504749).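 For activity, negative = inhibition: 0% = DMSO vehicle and full inhibition = artemisinin control.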 For all read-outs here: nearly all actives have a fitted effect of over 60% in size. The note with it: P. falciparum in erythrocytes, SYBR Green DNA, 72 h; for activity, negative = inhibition: at 28.7 µM (top of the series). The procedure, abridged: (§1)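 Parasite proliferation within erythrocytes, 72 h exposure. Endpoint: SYBR Green I fluorescence after overnight lysis at room temperature. Controls: 0.29 uM artemisinin, DMSO.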

For another assay, the system named is 3D7. Described as above. The note with it: P. falciparum in erythrocytes, SYBR Green DNA, 72 h; series mostly up to 28.7 µM. The procedure, abridged: as §1
Another assay has as its system AA1029. The description is as above. The following applies: P. falciparum in erythrocytes, SYBR Green DNA, 72 h; series mostly up to 28.7 µM. The gist of the method:
as §1

The subject of another assay is 7G8. Described as above. The note with it: P. falciparum in erythrocytes, SYBR Green DNA, 72 h; series mostly up to 28.7 µM. The procedure, abridged: as §1

Structures are written as SMILES. Records with an inconclusive call do not appear. Unmarked numbers belong to inactive results. Active and inactive are the calls of the source. Calls come from the whole dose curve; as a rule, active = well fitted inhibition curve with a large enough effect; inconclusive = small, poorly fitted or top-dose-only effect; inactive = flat fitted curve, though single readings scatter.
Potency is the fitted concentration of half-maximal effect.

Regarding `Nc1ccc([As](=O)(O)O)cc1`, the activity, negative = inhibition in assay [1] (parasite line A) is -20%; in assay [1] (parasite line B) it was -5.31%. Further, the Potency entry in the assay with 3D7 and in the assay with AA1029 was “inactive” each time.
Turning to `CN1C(=O)C(O)N=C(c2ccccc2)c2cc(Cl)ccc21` (stereo not drawn), the activity, negative = inhibition in assay [1] (parasite line A) is 4.85%. The Potency entry in the assay with 3D7, in the assay with 7G8 and in the assay with AA1029 was “inactive” each time.
As for `CCCC(C)(COC(N)=O)COC(N)=O`, the activity, negative = inhibition in assay [1] (parasite line A) was 5.3%; in assay [1] (parasite line B), 9.68%. Besides, the Potency entry in the assay on 3D7, in the assay with 7G8 and in the assay with AA1029 was “inactive” in each case.
As to `c1ccc2c(c1)sc1ccccc12`, the activity, negative = inhibition in assay [1] (parasite line A) is -4.2%. In addition, the Potency entry in the assay with 3D7, with 7G8 and with AA1029 was “inactive” each time.
Take `Clc1ccc(C(c2ccc(Cl)cc2)C(Cl)(Cl)Cl)cc1`: the activity, negative = inhibition in assay [1] (parasite line A) was 4.12%. For the same compound, in the assay with 7G8, the Potency is 8.91 µM (active). Also, in the assay with AA1029, the Potency entry is “inactive”.
On to `CCC(C)(C)c1ccc(O)cc1`, for which the activity, negative = inhibition in assay [1] (parasite line A) is 2.92%; in assay [1] (parasite line B) it was 14.5%. Besides, the Potency entry in the assay with 3D7, with 7G8 and with AA1029 was “inactive” throughout.
As for `O=C1c2ccccc2C(=O)C1C(=O)C(c1ccccc1)c1ccccc1`, the activity, negative = inhibition was 4.21% in assay [1] (parasite line A) and -28% in assay [1] (parasite line B). Also, the Potency result with AA1029 was “inactive”.
As to `O=C1OC(c2ccc(O)c(S(=O)(=O)O)c2)(c2ccc(O)c(S(=O)(=O)O)c2)c2c(Br)c(Br)c(Br)c(Br)c21`, the activity, negative = inhibition in assay [1] (parasite line A) is 4.12%; in assay [1] (parasite line B), 7.49%. Besides, the Potency entry in the assay with 3D7, in the assay with 7G8 and in the assay with AA1029 was “inactive” each time.
Regarding `CC(C)=CC1C(C(=O)OCN2C(=O)C3=C(CCCC3)C2=O)C1(C)C` (stereo not drawn), the activity, negative = inhibition is 4.58% in assay [1] (parasite line A) and 1.1% in assay [1] (parasite line B). In addition, the Potency result with 3D7, with 7G8 and with AA1029 was “inactive” each time.
In the case of `COC(=O)C(c1ccccc1)C1CCCCN1` (stereo not drawn), the results for the activity, negative = inhibition in assay [1] (parasite line A) and in assay [1] (parasite line B) were 10.8% and 13.8%, respectively. Also, the Potency result with 3D7 and in the assay with AA1029 was “inactive” each time.
Regarding `O=C1CN=C(c2ccccc2)c2cc([N+](=O)[O-])ccc2N1`, the results for the activity, negative = inhibition in assay [1] (parasite line A) and in assay [1] (parasite line B) were 0.461% and 15.1%, respectively. Further, the Potency result with 3D7, with 7G8 and with AA1029 was “inactive” in each case.
Turning to `NNc1ccccc1`, the activity, negative = inhibition in assay [1] (parasite line A) is 7.49%. The Potency result in the assay with 3D7, in the assay on 7G8 and in the assay on AA1029 was “inactive” each time.
For `O=C1c2ccccc2C(=O)c2ccccc21`, the activity, negative = inhibition was -2.68% in assay [1] (parasite line A) and 6.43% in assay [1] (parasite line B). Besides, the Potency in the assay with 7G8 was 5.01 µM (active). In addition, the Potency result in the assay on AA1029 was “inactive”.
On to `CCOC(=O)CC(SP(=S)(OC)OC)C(=O)OCC` (stereo not drawn), for which the activity, negative = inhibition in assay [1] (parasite line A) is 10.2%; in assay [1] (parasite line B), -3.96%. Besides, the Potency entry in the assay with 3D7, in the assay with 7G8 and with AA1029 was “inactive” throughout.
For the compound `C[C@]12CCC(=O)C=C1CC[C@@H]1[C@@H]2CC[C@]2(C)C(=O)CC[C@@H]12`, the results for the activity, negative = inhibition in assay [1] (parasite line A) and in assay [1] (parasite line B) were -9.45% and 3.53%, respectively. In addition, the Potency result with 3D7, in the assay with 7G8 and in the assay on AA1029 was “inactive” each time.
`CN1C(=O)NC(=O)C(C)(C2=CCCCC2)C1=O` (stereo not drawn): the activity, negative = inhibition in assay [1] (parasite line B) is 7.06%. Moreover, the Potency result with 3D7, with 7G8 and in the assay with AA1029 was “inactive” throughout.
In the case of `O=C1Nc2ccc(Cl)cc2C(c2ccccc2)=NC1O` (stereo not drawn), the activity, negative = inhibition in assay [1] (parasite line A) is -1.71%; in assay [1] (parasite line B) it was 3.16%. Further, the Potency entry in the assay with 3D7, in the assay on 7G8 and in the assay with AA1029 was “inactive” each time.
As to `COP(=S)(OC)Oc1ccc(SC)c(C)c1`, the results for the activity, negative = inhibition in assay [1] (parasite line A) and in assay [1] (parasite line B) were 8.16% and 12.2%, respectively. Further, the Potency entry with 3D7, in the assay on 7G8 and in the assay with AA1029 was “inactive” each time.
For the compound `Clc1cccc(SC2CCNCC2)n1`, the results for the activity, negative = inhibition in assay [1] (parasite line A) and in assay [1] (parasite line B) were 12.4% and 2.53%, respectively. The Potency result in the assay with 3D7 and in the assay on AA1029 was “inactive” in each case.
As to `Cc1nnc2n1-c1ccc(Cl)cc1C(c1ccccc1)=NC2`, the activity, negative = inhibition in assay [1] (parasite line A) is -6.67%; in assay [1] (parasite line B) it was 6.11%. Moreover, the Potency entry with AA1029 was “inactive”.
For `NC(=O)c1cc([N+](=O)[O-])cc([N+](=O)[O-])c1`, the activity, negative = inhibition in assay [1] (parasite line B) is -21.3%. For the same compound, the Potency in assay [1] (parasite line A) was 7.94 µM (active). Besides, the Potency entry in the assay with AA1029 is “inactive”.
Take `C=C(C)[C@H]1CN[C@H](C(=O)O)[C@H]1CC(=O)O`: the activity, negative = inhibition in assay [1] (parasite line A) is 3.91%; in assay [1] (parasite line B), 11.4%. Besides, the Potency result with 3D7 and in the assay with AA1029 was “inactive” in each case.
